Compounds with a hit are over-represented: about 3.9% of the library has one in this group of screens.
FH mod: Identification of activators of human fumarate hydratase by quantitative high-throughput screening; Potency, µM (highest dose often 79.9 µM), for inactives: at the top dose activity change, negative = inhibition, actives largely listed as inhibitors; FH coupled MDH/diaphorase resazurin fluorescence, 15 min; 0.22% of 54,000 active; AID 1347055, 2019; note: potency is the fitted concentration of half-maximal effect; % is set by controls: 0 for no effect and ±100 for the full control effect; the screen sought activators but most active calls are inhibition curves; nearly all actives have a fitted effect of over 45% in size
GPR32 ag: activates human resolvin D1 receptor GPR32; CHO-K1 GPR32 beta-arrestin PathHunter luminescence, 90 min; zero percent set by DMSO-only wells; 2.5% of 48,000 active; AID 1346428; activation, % at 76.9 µM;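 active = activation of at least 60% and not above a set upper limit, about 1 call in 100 departs from these limits; inconclusive = activation of 40% to 60%, or above that upper limit; inactive = activation under 40%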; note: 0% is about no effect
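PathHunter enzyme-fragment complementation, CHO-K1 GPR32 stable line; 2,500 cells/well, overnight attach; cpd 90 min 37 °C 5% CO2; detection reagent 1 h RT; chemiluminescence. DMSO = EC0.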
NTMT1 inh: blocks human N-terminal methyltransferase 1 activity | Potency, µM (series often up to 114 µM), inactives show top-dose activity change, negative = inhibition, hits mostly inhibitors | Q9BV86 | NTMT1 MTase-Glo SAH luminescence, purified enzyme | 2.5% of 59,000 active | AID 1645870;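 note: potency is the fitted concentration of half-maximal effect; plate controls were DMSO vehicle for no effect and no enzyme for full effect; nearly all actives have a fitted effect of over 65% in size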
GALC G270D up: enhancers of human galactocerebrosidase G270D mutant activity in cells; P54803; 145M-Twi-hGALC-G270D cells (Twitcher mouse brain line with human GALC G270D), HMU-beta-Gal fluorescence, 48 h; Potency, µM (doses to about 57.5 µM), most hits filed as activators; 0.1% of 45,000 active; AID 1159614; note: potency is the fitted concentration of half-maximal effect; 0% is about no effect; nearly all actives have a fitted effect of over 65% in size
Target sequence (P54803 whole entry G286D): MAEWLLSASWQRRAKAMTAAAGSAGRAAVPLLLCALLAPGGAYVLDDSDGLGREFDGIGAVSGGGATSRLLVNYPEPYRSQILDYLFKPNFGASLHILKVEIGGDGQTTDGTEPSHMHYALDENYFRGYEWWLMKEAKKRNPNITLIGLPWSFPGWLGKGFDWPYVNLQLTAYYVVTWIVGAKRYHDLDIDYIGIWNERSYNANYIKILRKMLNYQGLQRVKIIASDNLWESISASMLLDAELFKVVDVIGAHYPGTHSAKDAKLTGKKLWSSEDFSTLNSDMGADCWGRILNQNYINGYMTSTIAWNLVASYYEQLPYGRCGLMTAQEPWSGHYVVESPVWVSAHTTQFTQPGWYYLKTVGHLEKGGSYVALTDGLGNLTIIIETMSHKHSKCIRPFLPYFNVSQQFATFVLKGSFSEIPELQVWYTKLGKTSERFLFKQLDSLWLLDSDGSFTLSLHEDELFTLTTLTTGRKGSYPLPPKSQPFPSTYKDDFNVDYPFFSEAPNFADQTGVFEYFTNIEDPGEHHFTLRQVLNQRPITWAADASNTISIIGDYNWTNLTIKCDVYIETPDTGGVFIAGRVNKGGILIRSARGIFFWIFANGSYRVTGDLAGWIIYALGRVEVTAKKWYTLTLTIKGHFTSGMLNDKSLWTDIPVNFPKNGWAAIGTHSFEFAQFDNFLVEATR
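Brain-derived Twitcher mouse 145M-Twi cells stably expressing human GALC-G270D or wild-type GALC, treated live, then residual GALC activity read by fluorescence of HMU-b-Gal substrate (0.1 mM final) in citrate-phosphate buffer pH 5.2 with sodium taurocholate. Signal increase indicates enhancement.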
p53null 32C kill: selectivity test: cytotoxicity in p53 null cells, permissive temperature. H1299-neo p53 null cells, ATP luminescence, 24 h, 32C. Potency, µM (series often up to 46.1 µM), for the others: at the top dose activity change, negative = cytotoxicity, actives largely listed as cytotoxic. AID 903. 0.62% of 55,000 active;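 note: potency is the fitted concentration of half-maximal effect; 0% = DMSO only and -100% = full killing by 100 µM tamoxifen; nearly all actives have a fitted effect of over 55% in size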
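ATP-content luminescence in p53-null H1299-neo cells after 24 h compound exposure (up to 46 uM) at 32C permissive temperature; 0% and 100% killing set by DMSO and 100 uM tamoxifen; Hill-equation AC50.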
p53null 39C kill: kills p53 null cells at the nonpermissive temperature; H1299 p53-null (neo) cells, 39C, ATPlite viability, 24 h; Potency, µM (series often up to 46.1 µM), without a hit: at the top dose activity, negative = cell killing, actives largely listed as cytotoxic; 0.97% of 55,000 active;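 note: potency is the fitted concentration of half-maximal effect; 0% = DMSO only and -100% = full killing by 100 µM tamoxifen; nearly all actives have a fitted effect of over 50% in size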
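Temperature-shift cytotoxicity format: compound titrations on p53-null or A138V-expressing H1299 cells held 24 hr at 39C, cell ATP then measured, AC50 from Hill model.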
* = called active by the depositor; ! = not active in a repeat; [ ] = remark or other dose. Unless noted, calls come from the whole dose curve; as a rule, active = well fitted curve in the direction sought with a large enough effect; inconclusive = small, poorly fitted or top-dose-only effect, or another doubt; inactive = no such curve, though single readings can be large; an effect the other way counts as inactive or inconclusive.

For COc1cc(Cl)c(NS(=O)(=O)c2ccc(-c3coc(C)n3)cc2)c(OC)c1 the results were FH mod -2%, GPR32 ag 83*, NTMT1 inh 1%, GALC G270D up inactive, p53null 32C kill 9% and p53null 39C kill 21%.
Screening CCOC(=O)NNc1ccc(N(CC)CC(C)O)nn1 (stereo not drawn) returned FH mod -8%[53.3 µM], GPR32 ag 5, NTMT1 inh 28µM* and GALC G270D up inactive.
`COc1ccc(-c2nc(SCC(=O)Nc3cccc(C(C)=O)c3)n[nH]2)cc1` gave FH mod inconclusive, GPR32 ag -2, NTMT1 inh -12%, GALC G270D up inactive, p53null 32C kill inconclusive and p53null 39C kill 25µM*.
For COc1ccccc1NC(=O)C1=C(C)Nc2nc(SCc3ccccc3F)nn2C1c1ccncc1 (stereo not drawn) the results were FH mod -2%, GPR32 ag 4, NTMT1 inh 89µM*, GALC G270D up inactive, p53null 32C kill 2% and p53null 39C kill 10%.
For COc1cc2ncnc(Nc3cc(Br)c(O)c(Br)c3)c2cc1OC the results were FH mod -16% and NTMT1 inh inconclusive.
`Cc1ccc(NC(=O)N2CCN(c3ccc(Cl)c(Cl)c3)CC2)cc1` gave FH mod -27%, GPR32 ag -3, NTMT1 inh 1%, GALC G270D up inactive, p53null 32C kill 5% and p53null 39C kill inconclusive.
Cc1cc(CN2CCN(c3cccc(C)c3C)CC2)cs1 was read as FH mod -16%, GPR32 ag -20, NTMT1 inh -10%, GALC G270D up inactive, p53null 32C kill -15% and p53null 39C kill inconclusive.
For CN1C/C=C/CCOc2cccc(c2)-c2ccnc(n2)Nc2cccc(c2)C1 the results were FH mod 10% and NTMT1 inh 40µM*.
`O=C(CCC1CCCC1)Nc1ccc(OCC(=O)N2CCOCC2)cc1` gave p53null 32C kill 14µM* and p53null 39C kill inconclusive.
Cc1nc2c(C(=O)NCCc3ccccc3)c[nH]n2c(=O)c1Cc1ccccc1F was read as FH mod -18%, GPR32 ag 18, NTMT1 inh -20%, GALC G270D up inactive, p53null 32C kill 16µM* and p53null 39C kill inconclusive.
Screening CCOC(=O)c1nnc(N[S+](=O)([O-])c2ccc(NC(=O)Cc3ccc(Cl)c(Cl)c3)cc2)s1 returned NTMT1 inh 79µM*.
CCOc1ccc(/C=C/c2nc3ccccc3n2S(=O)(=O)c2cccc(Cl)c2)cc1 was read as FH mod -17%, GPR32 ag 70*, NTMT1 inh 5µM*, GALC G270D up inactive, p53null 32C kill 13µM* and p53null 39C kill 6.3µM*.
CCOc1ccccc1N1CC(c2nc3ccccc3n2CCCCOc2cc(C)ccc2C)CC1=O (stereo not drawn) was read as FH mod -15%, GPR32 ag -9, NTMT1 inh 89µM*, GALC G270D up inactive, p53null 32C kill inconclusive and p53null 39C kill 13µM*.
Screening NC[C@H]1O[C@@H](n2cnc3c(N)ncnc32)[C@H](O)[C@@H]1O returned FH mod -22%[53.3 µM] and GPR32 ag 3.
`Cc1scc2c1C(=O)NS2(=O)=O` gave NTMT1 inh 10%.
For Cc1ccc(CNC(=O)c2ccc3c(c2)c(C)c(C)n3Cc2ccccc2)o1 the results were FH mod -27%, GPR32 ag -31, NTMT1 inh 22µM*, GALC G270D up inactive, p53null 32C kill 10% and p53null 39C kill inconclusive.
For CC1CCC(C(=O)NC(C(=O)OCC(=O)c2ccccc2)C(C)C)CC1 (stereo not drawn) the results were FH mod -14%, GPR32 ag 9, NTMT1 inh -2%, GALC G270D up inactive, p53null 32C kill -6% and p53null 39C kill -5%.
For COc1cccc(CNc2ccc(S(=O)(=O)Nc3cccnc3)cc2)c1O the results were NTMT1 inh 12%.
Screening O=C(c1cccs1)c1nonc1C(=O)c1cccs1 returned NTMT1 inh 6%.
Screening O=C(O)C(Cc1cc(I)c(O)c(I)c1)c1ccccc1 (stereo not drawn) returned FH mod -11%[53.3 µM], GPR32 ag 17, NTMT1 inh inconclusive and GALC G270D up inactive.
Cc1ccc2ncnc(NCCC(=O)O)c2c1 was read as p53null 32C kill 5% and p53null 39C kill 17%.
`Cc1c[nH]c2ncnc(N3CCC(CN)(C(=O)Nc4cccc(OC(=O)N(C)C)c4)CC3)c12` gave FH mod -10% and NTMT1 inh -1%.
`COc1ccc(OC)c(NC(=O)CN(C)S(=O)(=O)c2ccc3[nH]c4c(c3c2)CCCC4)c1` gave FH mod inconclusive, GPR32 ag 0, NTMT1 inh -14%, GALC G270D up inactive, p53null 32C kill 1% and p53null 39C kill -29%.
For CCCOc1cccc(C(=O)Nc2ccc(-c3nc4ccccc4o3)cc2)c1 the results were FH mod -4%, GPR32 ag 108*, NTMT1 inh 6%, GALC G270D up inactive, p53null 32C kill -9% and p53null 39C kill 12%.
For Cc1ccc(CS(=O)(=O)c2ncc(Cl)c(C(=O)Nc3nc4ccc(C)cc4s3)n2)cc1 the results were FH mod 9%, GPR32 ag 70*, NTMT1 inh 12%, GALC G270D up inactive, p53null 32C kill -20% and p53null 39C kill -14%.
For COC(=O)c1ccccc1NC(=O)c1oc2ccc3c(c2c1C)C(=O)CC(C)(C)O3 the results were FH mod -4%, GPR32 ag -8, NTMT1 inh -20%, GALC G270D up inactive, p53null 32C kill -6% and p53null 39C kill 4%.
For CCOc1cccc(-c2nc3ccccc3c(=O)o2)c1 the results were FH mod -13%, GPR32 ag 80*, NTMT1 inh 4%, GALC G270D up inactive, p53null 32C kill 13µM* and p53null 39C kill inconclusive.

Assay outcomes (PubChem)
